Measured values from PubChem BioAssay (NCATS).
Results filed as inconclusive are left out. Where a call stands in place of a potency, no number is given. Active and inactive are the calls of the source. Unless noted, the call rests on the fitted dose curve; in most records, active means well fitted curve in the direction sought with a large enough effect; inconclusive means small, poorly fitted or top-dose-only effect, or another doubt; inactive means no such curve, though single readings can be large; an effect the other way counts as inactive or inconclusive.

Columns and labels:
[1] = qHTS for differential inhibitors of proliferation of Plasmodium falciparum line W2 (AID 1883); details: Potency: Plasmodium falciparum W2 proliferation inhibition;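 further: parasites grown with compound for 72 h before lysis and staining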; further: potency means the concentration at half of the fitted maximal effect
[2] = qHTS for differential inhibitors of proliferation of Plasmodium falciparum line HB3 (AID 1886); details: Potency: Plasmodium falciparum HB3 proliferation inhibition;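 further: parasites grown with compound for 72 h before SYBR Green readout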; further: potency means the concentration at half of the fitted maximal effect
[3] = molecular target: Ferritin light chain (Equus caballus) (UniProt P02791); test: qHTS Validation Assay for Identification of Novel General Anesthetics (AID 2323)
Summary of the method: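 Fluorescence at 535 nm (excitation 380 nm) reported loss of 1-AMA binding to horse-spleen apoferritin (10 uM) in PBS with 50% saturated 1-aminoanthracene, after 10 min room-temperature incubation with compound; values from Hill fits of normalized response.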

[4] = molecular target: ATP-dependent DNA helicase Q1 (Homo sapiens) (UniProt P46063); test: qHTS Validation Assay for Inhibitors of RecQ-Like Dna Helicase 1 (RECQ1) (AID 2353)
Summary of the method: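 RECQ1T1 50 nM; forked duplex (20 bp + 30-nt ss tails) 200 nM, ATP 2 mM final; pH 8.0, 2 mM MgCl2, 2.5 ug/ml poly(dI-dC); 15 min compound preincubation; discontinuous kinetic read over 2 h at RT.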

[5] = Validation screen for small molecules that induce DNA re-replication in MCF 10A normal breast cells (AID 463097); further: nearly all actives have a fitted effect of over 60% in size
Summary of the method: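 Image-based qHTS: normal breast cells are incubated with compound for 48 hr, stained with Hoechst, and scanned for total nuclear fluorescence. Compounds raising the fraction of nuclei with elevated DNA content count as re-replication inducers.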

[6] = qHTS Assay for Modulators of Human Peripheral Myelin Protein 22 (PMP22) Expression/Activity (AID 1967; active means well fitted curve in the direction sought with a large enough effect in the signal ratio; the % refers to the signal ratio)
Summary of the method: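 Luminescence ratio of Pmp22 promoter-driven green luciferase to EF-alpha-driven red luciferase, in engineered mouse MSC80 Schwann cells, served as read-out. Compounds were incubated 24h; untreated cells defined 0% Activity; curves were classified by r2, magnitude and activity.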

[7] = Cytometric Cell-Based qHTS for Inhibitors of the mTORC1 Signaling Pathway in MEF (Tsc2-/-, p53-/-) Cells (AID 2660);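 further: Tsc2 and p53 null MEFs carrying empty vector with compound for 24 h; percent of cells above a phospho-rpS6 to PI ratio cutoff in each well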
Summary of the method: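 Readout: Alexa-488 phospho-rpS6 (Ser235/236) intensity divided by PI intensity, thresholded against 7.5 nM rapamycin wells and reported as % positive cells. PI cell count served as the viability measure. Compound exposure was 24 hrs at 37 degree Celsius.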

[8] = High Content Imaging Cell-Based qHTS for Inhibitors of the mTORC1 Signaling Pathway in MEF (Tsc2-/-, p53-/-) Cells (AID 2666); details: at 38.3 µM (top of the series);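 further: percent of cells scored positive for phospho-rpS6 Ser235/236 immunostaining by imaging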
Summary of the method: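 Tsc2-/-, p53-/- MEFs (empty-vector stable) grown in DMEM + 10% FBS were exposed to compounds for 24 hrs at 37 degree Celsius, fixed, and stained with Alexa-488 anti-phospho-rpS6 Ser235/236 plus Hoechst. Imaging gave the percentage of positive cells per well.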

[9] = molecular target: Ubiquitin carboxyl-terminal hydrolase 2 (Homo sapiens) (UniProt O75604); test: qHTS Validation Assay for Inhibitors of Ubiquitin-specific Protease USP2a Using CHOP2 as the Reporter (AID 463106)
Excerpt: NIH Molecular Libraries Screening Centers Network [MLSCN]
NIH Chemical Genomics Center [NCGC]
PI Name: Nicholson, Ben. Progenra Inc, Malvern, PA
Homeostasis of cellular proteins is maintained through a combination of synthesis and degradation. The pathway that accounts for the majority of protein degradation is the ubiquitin-proteasomal pathway. Ubiquitin (Ub) is highly conserved in all cells and the generation of a multi-Ub chain typically targets proteins for degradation by the proteasome. However, ubiquitination is highly reversible and dynamic. Deubiquitination, the reverse process, is catalyzed through the action of enzymes referred to as isopeptidases or deubiquitinating enzymes (DUBs). […]
The assay buffer, prepared fresh at the day of the assay, contains 20mM Tris-HCl pH 8.0, 2mM CaCl2, 2mM beta-Mercaptoethanol, 0.05% CHAPS. […] Plates were read after 60min RT incubation on a ViewLux (Perkin Elmer) plate reader using the following wavelengths Ex 485nm /Em 531nm.
Data were normalized to the to AC100 inhibition (NEM). Concentration-response curves were fitted to the normalized data and the concentration-response curves were then classified based on curve quality (r2), response magnitude and degree of measured activity. The time zero reading was used to flag fluorescence artifacts. […]

[10] = molecular target: RecQ-like DNA helicase BLM (Homo sapiens) (UniProt P54132); test: qHTS Validation Assay for Inhibitors of Bloom's syndrome helicase (BLM) (AID 2364)
Summary of the method: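 Forked 20-bp duplex substrate (200 nM, TAMRA/BHQ-2) plus 2 mM ATP added after 15 min compound preincubation with 50 nM enzyme, pH 8.0, poly(dI-dC) 2.5 ug/ml. Strand separation followed by fluorescence (525/598 nm) over 2 h, normalized to enzyme-free and DMSO controls.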

Ferritin light chain (Equus caballus), sequence (P02791 2-175 limits assumed): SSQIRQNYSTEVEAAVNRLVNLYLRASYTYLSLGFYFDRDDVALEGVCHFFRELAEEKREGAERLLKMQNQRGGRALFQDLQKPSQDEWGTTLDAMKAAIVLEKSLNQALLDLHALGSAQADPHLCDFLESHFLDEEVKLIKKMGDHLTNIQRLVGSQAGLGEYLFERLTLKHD
ATP-dependent DNA helicase Q1 (Homo sapiens), sequence (P46063 whole entry, looked up): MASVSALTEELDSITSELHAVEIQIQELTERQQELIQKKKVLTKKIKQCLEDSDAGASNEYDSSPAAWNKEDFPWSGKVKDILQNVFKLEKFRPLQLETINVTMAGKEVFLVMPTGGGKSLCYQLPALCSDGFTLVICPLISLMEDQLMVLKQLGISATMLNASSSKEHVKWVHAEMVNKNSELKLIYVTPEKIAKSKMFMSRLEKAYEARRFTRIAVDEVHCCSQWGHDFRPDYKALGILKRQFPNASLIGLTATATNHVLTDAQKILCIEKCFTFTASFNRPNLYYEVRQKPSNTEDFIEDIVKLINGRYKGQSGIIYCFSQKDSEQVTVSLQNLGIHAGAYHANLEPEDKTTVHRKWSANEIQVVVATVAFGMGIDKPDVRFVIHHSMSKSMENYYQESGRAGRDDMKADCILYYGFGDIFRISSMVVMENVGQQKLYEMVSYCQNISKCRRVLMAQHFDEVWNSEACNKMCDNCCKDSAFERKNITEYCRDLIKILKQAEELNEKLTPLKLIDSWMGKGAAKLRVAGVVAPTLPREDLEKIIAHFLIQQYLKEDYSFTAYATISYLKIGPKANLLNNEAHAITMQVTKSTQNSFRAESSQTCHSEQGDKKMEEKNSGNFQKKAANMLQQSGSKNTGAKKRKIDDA
Ubiquitin carboxyl-terminal hydrolase 2 (Homo sapiens), sequence (O75604 whole entry, looked up): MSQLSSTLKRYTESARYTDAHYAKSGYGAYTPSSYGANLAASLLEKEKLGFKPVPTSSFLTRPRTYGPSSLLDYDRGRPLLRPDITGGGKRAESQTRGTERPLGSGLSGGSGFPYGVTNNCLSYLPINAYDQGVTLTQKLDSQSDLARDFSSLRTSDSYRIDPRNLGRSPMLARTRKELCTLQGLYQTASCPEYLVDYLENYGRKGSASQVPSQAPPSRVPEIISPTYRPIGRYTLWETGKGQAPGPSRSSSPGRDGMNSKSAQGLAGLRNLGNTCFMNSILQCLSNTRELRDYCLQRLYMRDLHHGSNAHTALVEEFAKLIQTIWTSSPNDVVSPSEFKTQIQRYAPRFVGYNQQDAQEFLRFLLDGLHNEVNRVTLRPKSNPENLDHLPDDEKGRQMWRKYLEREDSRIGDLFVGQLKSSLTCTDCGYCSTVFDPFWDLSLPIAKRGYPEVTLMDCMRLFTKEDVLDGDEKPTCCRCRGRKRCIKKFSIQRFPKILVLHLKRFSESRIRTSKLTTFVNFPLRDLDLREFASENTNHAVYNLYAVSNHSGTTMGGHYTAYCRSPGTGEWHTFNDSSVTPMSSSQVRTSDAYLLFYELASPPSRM
RecQ-like DNA helicase BLM (Homo sapiens), sequence (P54132 whole entry, looked up): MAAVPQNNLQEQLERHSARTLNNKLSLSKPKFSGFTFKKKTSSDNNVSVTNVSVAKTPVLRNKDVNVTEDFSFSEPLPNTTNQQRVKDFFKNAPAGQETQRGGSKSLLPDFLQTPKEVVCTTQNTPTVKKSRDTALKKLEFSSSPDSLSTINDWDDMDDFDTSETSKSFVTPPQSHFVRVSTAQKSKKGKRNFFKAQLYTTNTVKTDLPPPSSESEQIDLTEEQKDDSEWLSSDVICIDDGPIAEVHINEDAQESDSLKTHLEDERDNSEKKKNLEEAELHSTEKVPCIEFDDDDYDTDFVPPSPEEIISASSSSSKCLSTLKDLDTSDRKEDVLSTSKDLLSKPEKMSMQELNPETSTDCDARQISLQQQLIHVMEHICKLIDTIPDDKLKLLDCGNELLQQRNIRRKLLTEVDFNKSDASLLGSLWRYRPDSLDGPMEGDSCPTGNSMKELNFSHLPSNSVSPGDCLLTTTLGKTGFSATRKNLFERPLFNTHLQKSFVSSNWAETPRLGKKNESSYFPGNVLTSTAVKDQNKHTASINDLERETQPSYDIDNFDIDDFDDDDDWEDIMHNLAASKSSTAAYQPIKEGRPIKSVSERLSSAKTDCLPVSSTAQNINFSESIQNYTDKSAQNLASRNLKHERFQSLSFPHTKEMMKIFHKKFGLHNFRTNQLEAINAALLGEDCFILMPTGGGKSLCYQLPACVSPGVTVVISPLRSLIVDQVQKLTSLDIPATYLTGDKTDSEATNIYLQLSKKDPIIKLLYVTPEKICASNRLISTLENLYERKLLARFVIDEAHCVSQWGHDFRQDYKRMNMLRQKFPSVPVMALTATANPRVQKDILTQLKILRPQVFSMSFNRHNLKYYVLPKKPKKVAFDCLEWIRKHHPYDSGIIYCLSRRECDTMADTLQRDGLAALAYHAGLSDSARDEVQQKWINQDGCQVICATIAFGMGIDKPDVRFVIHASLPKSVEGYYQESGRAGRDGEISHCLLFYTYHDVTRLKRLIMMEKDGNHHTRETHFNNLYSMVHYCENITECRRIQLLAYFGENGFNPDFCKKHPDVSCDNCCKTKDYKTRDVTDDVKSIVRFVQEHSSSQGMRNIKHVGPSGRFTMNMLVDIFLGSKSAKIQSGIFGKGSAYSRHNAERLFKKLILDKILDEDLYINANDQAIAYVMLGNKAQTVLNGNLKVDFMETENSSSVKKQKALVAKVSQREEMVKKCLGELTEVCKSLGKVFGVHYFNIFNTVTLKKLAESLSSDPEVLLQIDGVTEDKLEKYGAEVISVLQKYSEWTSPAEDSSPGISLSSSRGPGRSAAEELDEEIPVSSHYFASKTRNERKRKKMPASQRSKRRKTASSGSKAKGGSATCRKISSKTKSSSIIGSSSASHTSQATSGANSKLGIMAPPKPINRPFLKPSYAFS

SMILES	Potency [1]	Potency [2]	outcome [3]	outcome [4]	outcome [5]	outcome [6]	outcome [7]	outcome [8]	outcome [9]	outcome [10]
O=c1[nH]c(=O)n([C@H]2C[C@H](O)[C@@H](CO)O2)cc1/C=C/Br	inactive	inactive	inactive	inactive	inactive					
O=C(NCCNCC(O)COc1ccc(O)cc1)N1CCOCC1 (configuration not stated)	inactive	inactive	inactive	inactive	inactive	inactive				
Cc1cc(C)c(NC(=O)C[C@H](CC(=O)O)c2cccc3ccccc23)c(C(=O)N2CCC3(CCCC3)CC2)c1	11.2 µM (active)	14.1 µM (active)	inactive	inactive	inactive					
Oc1ccc(/C=C/c2cc(O)cc(O)c2)cc1		inactive	inactive	inactive	inactive		inactive	inactive	inactive	
C[C@@](Cc1ccc(O)c(O)c1)(NN)C(=O)O			inactive	inactive	inactive					inactive
